# EPAC2 antagonist: blocks human EPAC2 exchange factor | Q8WZA2 | EPAC2 GEF exchange of Rap1B-BODIPY-GDP, fluorescence | Potency, µM (highest dose often 114 µM), most hits filed as inhibitors | 0.18% of 360,000 active; further: nearly all actives have a fitted effect of over 45% in size
# EPAC2 agonist: activates human EPAC2 exchange factor; Potency, µM (titrated, usually from 154 µM), hits mostly activators; EPAC2 activation, biochemical qHTS; response scale: 100% = 6.5 mM cAMP response; 0.079% of 360,000 active; Q8WZA2; AID 720711; further: nearly all actives have a fitted effect of over 50% in size
#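 Guanine nucleotide exchange by EPAC2 is measured as reduced fluorescence of BODIPY-GDP once it is released from 250 nM Rap1B. Plates are read kinetically for 30 min at room temperature; results are scaled to 6.5 mM cAMP.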
# USP1-UAF1 inh: USP1/UAF1 (human) deubiquitinase inhibition | 0.23% of 390,000 active | AID 743255 | O94782 | Potency, µM (titrated, usually from 57.1 µM), usual class: inhibitors | recombinant USP1/UAF1, Ub-Rhodamine cleavage fluorescence; further: nearly all actives have a fitted effect of over 60% in size
# Target sequence (O94782 whole entry, looked up): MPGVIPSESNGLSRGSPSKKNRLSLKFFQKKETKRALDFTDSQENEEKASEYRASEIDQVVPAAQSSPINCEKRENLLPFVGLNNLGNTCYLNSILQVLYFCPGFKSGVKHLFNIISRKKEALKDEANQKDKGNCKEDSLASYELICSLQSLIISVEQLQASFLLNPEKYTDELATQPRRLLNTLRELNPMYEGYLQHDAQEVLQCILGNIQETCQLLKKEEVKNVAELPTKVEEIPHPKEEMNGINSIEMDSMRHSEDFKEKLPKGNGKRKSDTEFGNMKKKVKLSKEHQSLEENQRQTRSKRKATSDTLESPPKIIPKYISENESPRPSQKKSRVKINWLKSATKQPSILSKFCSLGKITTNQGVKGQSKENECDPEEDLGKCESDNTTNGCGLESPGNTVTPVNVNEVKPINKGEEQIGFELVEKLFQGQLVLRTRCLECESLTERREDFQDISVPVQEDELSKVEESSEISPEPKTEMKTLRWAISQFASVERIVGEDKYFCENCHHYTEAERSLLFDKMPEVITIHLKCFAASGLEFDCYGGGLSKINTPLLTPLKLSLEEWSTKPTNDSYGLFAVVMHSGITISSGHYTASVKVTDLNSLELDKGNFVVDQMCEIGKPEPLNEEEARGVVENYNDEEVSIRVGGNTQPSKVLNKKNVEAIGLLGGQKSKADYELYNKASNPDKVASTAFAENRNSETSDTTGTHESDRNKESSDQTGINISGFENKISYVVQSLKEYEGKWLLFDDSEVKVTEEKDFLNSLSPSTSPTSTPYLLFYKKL
#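 USP1/UAF1 complex at 1 nM was preincubated with compound for 15 min at room temperature, then Ub-Rho substrate (150nM final) was added. Fluorescence (480/540 nm) was read kinetically, 6 reads every 60 seconds.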
# EPAC1 agonist: agonists of human EPAC1; 0.073% of 360,000 active; Potency, µM (titrated, usually from 154 µM), most hits filed as activators; AID 720707; EPAC1 agonist qHTS, biochemical assay; response scale: 100% = response to 6.5 mM cAMP; further: nearly all actives have a fitted effect of over 60% in size
#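 Nucleotide exchange assay: 100 nM EPAC1 with 250 nM Rap1B loaded with BODIPY-GDP and 50 uM GDP, room temperature. Fluorescence (480/540 nm) read every 5 min for 30 min; signal change normalized to 6.5 mM cAMP as full agonist.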
# EPAC1 antagonist: blocks human EPAC1 exchange factor | AID 720709 | EPAC1 GEF assay, Rap1b-BODIPY-GDP exchange fluorescence | Potency, µM (series often up to 115 µM), most hits filed as inhibitors | 0.14% of 360,000 active; further: nearly all actives have a fitted effect of over 50% in size
# Hits are given with their value; . = inactive; ? = inconclusive; / = no result given. A selection: hits, their analogues and other compounds. The true share with any hit is near 0.49%. The call rests on the fitted dose curve; in most records, active means well fitted curve in the direction sought with a large enough effect; inconclusive means small, poorly fitted or top-dose-only effect, or another doubt; inactive means no such curve, though single readings can be large; an effect the other way counts as inactive or inconclusive.
SMILES,EPAC2 antagonist,EPAC2 agonist,USP1-UAF1 inh,EPAC1 agonist,EPAC1 antagonist
COC(=O)c1ccccc1NC1=C/C(=N\S(=O)(=O)c2cccs2)c2ccccc2C1=O,.,.,4µM,.,.
O=C(Nc1ccc2oc(Cc3ccc(Cl)cc3)nc2c1)c1cccnc1,.,.,.,.,.
Nc1ccc2nc3c(=O)n(C4CCCCC4)c(=O)[nH]c3nc2c1,.,.,.,?,.
COc1ccccc1CNC(=O)C1CCCN(S(=O)(=O)c2ccc3c(c2)CCCN3C(C)=O)C1 (stereo not drawn),/,/,.,/,/
COc1ccc(-c2cc3ccc(O)c(CN4CCOCC4)c3oc2=O)cc1OC,/,/,.,/,/
C=C(C)Cn1c(SCC(=O)c2ccc(OC)cc2)nc2sc3c(c2c1=O)CCCC3,/,/,.,/,/
COc1cccc(/C=C2/NC(=O)N(CC(=O)Nc3ccc(C)cc3)C2=O)c1OCc1cccc(C(=O)O)c1,.,.,25µM,.,?
COc1ccc(-c2cn3c(n2)sc2cc(C(=O)Nc4ccc(F)cc4Cl)ccc23)cc1,/,/,.,/,/
O=C1NC(=S)SC1=Cc1ccccc1Br,40µM,.,.,.,32µM
O=C(NC[C@@H]1CCCO1)c1cccc2c1C(=O)c1ccc(N3CCOCC3)cc1S2(=O)=O,.,.,.,.,.
CCOC(=O)c1ccc(N2C(=O)c3n[nH]c(-c4ccco4)c3C2c2ccccc2OC)cc1 (stereo not drawn),/,/,.,/,/
COc1cc(C)c(/C=C/C(C)=C/C=C/C(C)=C/C(=O)O)c(C)c1C,10µM,.,.,.,?
COc1ccc(NC(=O)CNC(=O)Cn2ccc3ccccc3c2=O)cc1OC,/,/,.,/,/
O=S(=O)(O)c1cccc(N=Nc2c(O)ccc3ccccc23)c1,35.5µM,.,?,.,.
CCCCC(=O)N(C)c1c(CC)nc2c(OCc3ccc(C(F)(F)F)cc3)cccn12,20µM,.,/,.,.
Cc1ccc(/C(C#N)=C\c2ccc(N3CCOCC3)o2)cc1,.,?,25µM,.,.
Nc1nc(SCC(=O)Nc2cccc(Oc3ccccc3)c2)n[nH]1,.,.,.,.,.
CCOC(=O)N(C)c1c(CC)nc2c(OCc3ccc(C(F)(F)F)cc3)cccn12,35µM,.,/,.,?
Cc1ccc(-c2nc3c(C)cccn3c2Nc2ccccc2C)s1,/,/,.,/,/
O=Nc1c(O)ccc2cc(S(=O)(=O)O)ccc12,.,.,?,.,.
COc1cc(/C=C/C(=O)O)ccc1OS(=O)(=O)c1c(C)c(C)cc(C)c1C,.,.,.,.,.
CCN(c1ccccc1)S(=O)(=O)c1ccc(NC(=O)c2nc(SC(C)C)ncc2Cl)cc1,/,/,.,/,/
O=C(c1cccc(-n2cccc2)c1)N1CCN(S(=O)(=O)c2ccccc2)CC1,.,.,.,.,79.4µM
Cc1ccc(NC2=C(NCCO)C(=O)c3ccccc3C2=O)cc1,?,.,14µM,.,.
C/C(=C\C(=O)c1cccnc1)Nc1ccc(O)cc1,.,.,.,.,.
SMILES,EPAC2 antagonist,EPAC2 agonist,USP1-UAF1 inh,EPAC1 agonist,EPAC1 antagonist
COc1ccccc1C(=O)NNC(=O)CCCN1C(=O)/C(=C/c2cccs2)SC1=S,.,100µM,.,.,.
CCN(C(=O)CN1C(=O)c2ccccc2Sc2ccc(C(=O)OC)cc21)c1cccc(C)c1,/,/,.,/,/
Nc1cccc2cc(S(=O)(=O)O)ccc12,.,.,7.1µM,.,?
Cc1ccc([C@@H]2C3COCC=C3C(C#N)=C(N)C2(C#N)C#N)o1 (stereo partly drawn),.,.,32µM,.,.
O=C1C(Nc2ccc(O)cc2)=C/C(=N/S(=O)(=O)c2cccs2)c2ccccc21,.,.,4.47µM,.,.
O=C1NC(=S)SC1=Cc1cc(Br)ccc1O,79µM,.,.,.,56µM
CC(C)C[C@H]1COCCS(=O)(=O)N1Cc1cccc(C(F)(F)F)c1,14µM,.,.,.,.
CCOC(=O)c1nn(-c2ccccc2)c(=O)c2c(N)scc12,.,.,18µM,.,.
Nc1ncnc2c1nc(Sc1ccc(Cl)cc1)n2[C@@H]1O[C@@H]2COP(=O)(O)O[C@H]2[C@H]1O,2.8µM,?,.,?,?
O=C(NCc1cccc(F)c1)c1cccc2c1C(=O)c1ccc(N3CCOCC3)cc1S2(=O)=O,.,89µM,.,.,.
O=[N+]([O-])c1ccc(C=Nc2cccc3ccccc23)s1,.,.,14.1µM,.,.
CCOC(=O)COc1ccc(Br)cc1/C=C\c1[nH]c(=O)[nH]c(=O)c1[N+](=O)[O-],.,.,.,.,?
Cc1ccc(C)c(N2CCN(C(=O)Cn3nc(Cc4cccnc4)c4ccccc4c3=O)CC2)c1,/,/,.,/,/
O=C(Nc1ccccc1N1CCCCC1)c1cnccn1,18µM,.,.,.,.
O=c1[nH]nc(CNc2ccc(O)cc2)c2ccccc12,.,.,?,.,35µM
COc1cc2cc(Oc3ccc4ccc(=O)oc4c3)c(=O)oc2cc1OC(C)=O,.,.,.,.,.
Cc1ccc(C(=O)NN2C(=O)/C(=C/c3cccn3C)SC2=S)cc1,.,.,?,.,.
Cc1ccc(C2C3CSCC=C3C(C#N)=C(N)C2(C#N)C#N)cc1 (stereo not drawn),?,?,?,.,.
CCCCC(CC)CNC(=O)CN(C)S(=O)(=O)c1ccc2c(c1)c(=O)n(C)c(=O)n2C (stereo not drawn),/,/,.,/,/
CC(=O)N1N=C(c2ccc(C)cc2)OC1c1ccc(Br)cc1 (stereo not drawn),.,.,.,.,.
O=C(Nc1ccc(N2CCOCC2)cc1N1CCOCC1)c1ccc([N+](=O)[O-])cc1,.,.,.,.,.
Cn1c(=O)c2c(ncn2CC(=O)Nc2cc(Cl)cc(Cl)c2)n(C)c1=O,/,/,.,/,/
COc1ccc(/C(N)=N/OC(=O)c2ccc(C)c([N+](=O)[O-])c2)cc1,.,10µM,.,.,.
Oc1ccc2ccccc2c1-c1sc(Nc2ccccc2)n[n+]1-c1ccc(F)cc1,50µM,.,.,.,?
CCOC(=O)/C(C#N)=C/C=C1/C=CC=CN1C,.,.,.,.,.
CCCCN(CCCNC(=O)c1cc(Nc2ccc(OC)c(OC)c2)nc2ccccc12)c1ccccc1,/,/,.,/,/
CCC1C/C(=C\c2cc(OC)c(OC)cc2OC)C(=O)/C(=C/c2cc(OC)c(OC)cc2OC)C1 (stereo not drawn),.,.,?,.,.
Nc1ccc(-c2c3ccc(=O)cc-3oc3cc(O)ccc23)cc1C(=O)O,.,100µM,22.4µM,100µM,.
CC1=C(C(N)=O)C(c2ccccc2F)n2nc(-c3ccc(Cl)cc3)nc2N1 (stereo not drawn),/,/,.,/,/
COc1ccccc1CCC(=O)N1CCN(C(=O)c2ccccc2)CC1,.,.,.,.,.

# Compound activity deposited in PubChem BioAssay by National Center for Advancing Translational Sciences (NCATS).
